Results from PMC7862700, “An all-to-all approach to the identification of sequence-specific readers for epigenetic DNA modifications on cytosine”.

Assays:
Test in all cases: DAPPL (digital affinity profiling via proximity ligation, sequencing); 10 mM Tris-HCl pH 7.5, 50 mM NaCl, 1 mM DTT, 4% glycerol, room temperature, 30 min; GST-TFs on glutathione beads, 16-mer random dsDNA library, 0.1% formaldehyde crosslink after washing; high values mean tight binding
Conditions in all cases: protein: recombinant; tags: N-terminal GST; dsDNA, one strand shown
ETV2 = target: T1, ETV2 (Homo sapiens, UniProt O00321 1-342)
T1 sequence: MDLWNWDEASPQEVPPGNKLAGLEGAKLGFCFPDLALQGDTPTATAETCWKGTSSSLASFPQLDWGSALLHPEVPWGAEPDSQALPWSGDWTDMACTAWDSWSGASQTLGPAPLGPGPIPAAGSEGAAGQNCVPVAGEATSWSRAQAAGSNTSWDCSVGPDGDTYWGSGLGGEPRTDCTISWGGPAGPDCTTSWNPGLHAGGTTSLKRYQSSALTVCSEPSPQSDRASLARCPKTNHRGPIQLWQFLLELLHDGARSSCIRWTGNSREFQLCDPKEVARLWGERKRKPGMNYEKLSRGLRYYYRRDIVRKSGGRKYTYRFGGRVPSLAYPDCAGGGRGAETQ
Summary of the method: (§1)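 Sequencing on an Illumina NextSeq500 followed washing, crosslinking with 0.1% formaldehyde, proximity ligation (BsaI/T4 ligase, 1 h, 37 °C) and PCR amplification of pools that had been incubated for 30 min at room temperature with 200 nmole of a random double-stranded 16-mer DNA library in Tris/NaCl/DTT/glycerol buffer. Each pool held DNA-barcoded human transcription factors, expressed in yeast as GST fusions and captured on glutathione beads, plus a tag-only sample. Binding signal is a hexamer's read frequency for a factor divided by its frequency in the tag-only sample.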

ELF3 = target: T2, ELF3 (Homo sapiens, UniProt P78545 1-371)
T2 sequence: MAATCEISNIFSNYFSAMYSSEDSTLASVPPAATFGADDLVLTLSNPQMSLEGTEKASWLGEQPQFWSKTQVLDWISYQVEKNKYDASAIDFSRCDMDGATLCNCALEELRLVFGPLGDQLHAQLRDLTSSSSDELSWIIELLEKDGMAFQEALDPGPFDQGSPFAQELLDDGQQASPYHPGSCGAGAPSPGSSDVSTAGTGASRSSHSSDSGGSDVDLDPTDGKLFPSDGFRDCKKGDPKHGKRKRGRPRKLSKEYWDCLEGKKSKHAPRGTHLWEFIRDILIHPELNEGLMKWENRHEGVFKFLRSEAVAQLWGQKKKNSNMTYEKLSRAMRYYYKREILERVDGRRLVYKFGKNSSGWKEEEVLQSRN
Summary of the method: as §1

ETV1 = ETV1 (Homo sapiens, UniProt P50549 1-477)
ETV1, sequence (P50549 whole entry): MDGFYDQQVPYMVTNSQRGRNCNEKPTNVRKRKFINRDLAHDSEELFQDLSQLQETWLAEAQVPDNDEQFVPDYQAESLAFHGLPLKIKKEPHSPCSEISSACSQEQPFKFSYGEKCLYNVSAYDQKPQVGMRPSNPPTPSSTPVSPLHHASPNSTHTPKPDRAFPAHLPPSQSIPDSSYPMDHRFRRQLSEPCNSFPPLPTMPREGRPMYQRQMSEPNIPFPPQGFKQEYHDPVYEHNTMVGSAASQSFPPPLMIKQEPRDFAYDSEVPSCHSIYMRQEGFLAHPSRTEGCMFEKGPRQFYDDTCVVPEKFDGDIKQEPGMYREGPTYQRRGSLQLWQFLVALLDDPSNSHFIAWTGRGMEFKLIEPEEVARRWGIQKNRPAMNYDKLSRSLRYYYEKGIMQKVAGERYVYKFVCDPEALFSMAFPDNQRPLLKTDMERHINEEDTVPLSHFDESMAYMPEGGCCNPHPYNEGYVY
Summary of the method: as §1

ERF = target: T3, ERF (Homo sapiens, UniProt P50548 1-548)
T3 sequence: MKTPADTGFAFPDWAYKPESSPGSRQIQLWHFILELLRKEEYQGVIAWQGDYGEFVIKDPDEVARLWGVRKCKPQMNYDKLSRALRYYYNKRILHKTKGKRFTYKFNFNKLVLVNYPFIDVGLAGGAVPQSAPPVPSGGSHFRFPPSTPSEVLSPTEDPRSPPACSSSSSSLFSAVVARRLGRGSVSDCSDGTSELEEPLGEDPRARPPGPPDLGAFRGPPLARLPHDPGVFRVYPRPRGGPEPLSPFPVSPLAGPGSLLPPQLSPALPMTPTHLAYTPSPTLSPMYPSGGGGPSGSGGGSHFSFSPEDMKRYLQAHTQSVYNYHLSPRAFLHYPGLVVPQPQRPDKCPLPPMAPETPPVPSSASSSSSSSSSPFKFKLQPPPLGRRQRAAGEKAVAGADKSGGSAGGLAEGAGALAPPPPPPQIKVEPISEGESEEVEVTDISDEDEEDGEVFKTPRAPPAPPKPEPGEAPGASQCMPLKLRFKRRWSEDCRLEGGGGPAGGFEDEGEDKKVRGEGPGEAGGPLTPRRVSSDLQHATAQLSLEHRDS
Summary of the method: as §1

ETV3L = target: T4, ETV3L (Homo sapiens, UniProt Q6ZN32 1-361)
T4 sequence: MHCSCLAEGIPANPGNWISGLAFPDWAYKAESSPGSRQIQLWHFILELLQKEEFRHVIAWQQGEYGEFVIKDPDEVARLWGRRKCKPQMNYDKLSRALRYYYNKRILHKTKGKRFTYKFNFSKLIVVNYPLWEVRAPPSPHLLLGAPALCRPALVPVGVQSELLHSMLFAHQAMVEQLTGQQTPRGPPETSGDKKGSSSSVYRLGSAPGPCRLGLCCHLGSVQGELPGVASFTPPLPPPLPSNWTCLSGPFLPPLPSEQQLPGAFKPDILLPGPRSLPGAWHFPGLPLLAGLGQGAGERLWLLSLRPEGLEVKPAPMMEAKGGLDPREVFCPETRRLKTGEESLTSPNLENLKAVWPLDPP
Summary of the method: as §1

ETS2 = target: T5, ETS2 (Homo sapiens, UniProt P15036 1-469)
T5 sequence: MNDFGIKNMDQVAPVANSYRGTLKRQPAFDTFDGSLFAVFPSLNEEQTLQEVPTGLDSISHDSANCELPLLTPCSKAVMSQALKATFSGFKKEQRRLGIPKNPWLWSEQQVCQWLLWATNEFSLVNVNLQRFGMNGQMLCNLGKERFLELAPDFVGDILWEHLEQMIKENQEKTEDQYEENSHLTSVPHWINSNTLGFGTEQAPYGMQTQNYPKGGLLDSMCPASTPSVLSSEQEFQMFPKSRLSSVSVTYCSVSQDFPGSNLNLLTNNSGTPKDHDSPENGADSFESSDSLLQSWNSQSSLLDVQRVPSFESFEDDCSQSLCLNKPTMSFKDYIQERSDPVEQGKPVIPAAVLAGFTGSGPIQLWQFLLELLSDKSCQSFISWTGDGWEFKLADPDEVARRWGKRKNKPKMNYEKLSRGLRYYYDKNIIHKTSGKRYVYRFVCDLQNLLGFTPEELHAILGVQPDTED
Summary of the method: as §1

SPDEF = target: T6, SPDEF (Homo sapiens, UniProt O95238 1-335)
T6 sequence: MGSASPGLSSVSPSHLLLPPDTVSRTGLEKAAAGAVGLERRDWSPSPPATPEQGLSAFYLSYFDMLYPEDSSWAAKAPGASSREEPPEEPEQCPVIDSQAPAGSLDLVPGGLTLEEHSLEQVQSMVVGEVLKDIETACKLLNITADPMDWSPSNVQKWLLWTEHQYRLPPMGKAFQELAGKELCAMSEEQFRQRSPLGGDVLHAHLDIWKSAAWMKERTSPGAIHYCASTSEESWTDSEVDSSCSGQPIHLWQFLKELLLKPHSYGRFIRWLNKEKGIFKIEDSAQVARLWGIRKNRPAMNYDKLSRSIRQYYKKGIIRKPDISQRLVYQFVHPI
Summary of the method: as §1

ETV7 = target: T7, ETV7 (Homo sapiens, UniProt Q9Y603 1-341)
T7 sequence: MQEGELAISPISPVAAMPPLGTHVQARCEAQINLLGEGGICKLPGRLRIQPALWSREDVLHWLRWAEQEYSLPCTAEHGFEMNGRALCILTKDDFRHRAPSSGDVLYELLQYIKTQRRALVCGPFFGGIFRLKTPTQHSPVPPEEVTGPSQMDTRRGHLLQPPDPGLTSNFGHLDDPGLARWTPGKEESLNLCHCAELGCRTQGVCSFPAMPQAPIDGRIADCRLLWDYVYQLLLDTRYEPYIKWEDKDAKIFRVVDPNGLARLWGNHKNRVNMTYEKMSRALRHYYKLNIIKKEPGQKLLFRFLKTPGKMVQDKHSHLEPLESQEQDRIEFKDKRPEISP
Summary of the method: as §1

ELF5 = target: T8, ELF5 (Homo sapiens, UniProt Q9UKW6-2 1-255)
T8 sequence: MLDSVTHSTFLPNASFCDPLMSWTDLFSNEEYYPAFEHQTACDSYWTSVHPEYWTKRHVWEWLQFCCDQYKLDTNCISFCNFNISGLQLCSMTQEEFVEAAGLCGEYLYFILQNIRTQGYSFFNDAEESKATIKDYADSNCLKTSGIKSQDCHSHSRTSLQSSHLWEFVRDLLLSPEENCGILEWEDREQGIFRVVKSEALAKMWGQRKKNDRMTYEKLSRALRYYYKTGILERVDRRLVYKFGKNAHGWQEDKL
Summary of the method: as §1

ETV3 = target: T9, ETV3 (Homo sapiens, UniProt P41162-2 1-143)
T9 sequence: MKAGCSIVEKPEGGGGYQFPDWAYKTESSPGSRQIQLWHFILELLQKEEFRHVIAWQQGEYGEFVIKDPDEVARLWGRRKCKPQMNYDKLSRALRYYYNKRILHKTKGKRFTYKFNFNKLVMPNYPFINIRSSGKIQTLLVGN
Summary of the method: as §1

ETV6 = ETV6 (Homo sapiens, UniProt P41212 1-452)
ETV6, sequence (P41212 whole entry): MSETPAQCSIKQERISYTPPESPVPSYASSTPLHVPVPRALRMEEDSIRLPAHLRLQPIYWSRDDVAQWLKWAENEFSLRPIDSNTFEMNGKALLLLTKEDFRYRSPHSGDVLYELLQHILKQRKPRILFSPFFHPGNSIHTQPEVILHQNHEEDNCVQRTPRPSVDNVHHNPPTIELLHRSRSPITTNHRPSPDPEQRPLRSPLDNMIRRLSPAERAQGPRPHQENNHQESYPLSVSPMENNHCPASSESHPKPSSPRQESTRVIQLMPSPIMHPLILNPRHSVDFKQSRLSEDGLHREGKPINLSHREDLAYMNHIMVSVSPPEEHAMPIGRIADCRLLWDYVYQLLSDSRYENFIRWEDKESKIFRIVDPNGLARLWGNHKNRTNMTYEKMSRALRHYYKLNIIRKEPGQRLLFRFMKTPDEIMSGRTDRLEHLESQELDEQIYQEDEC
Summary of the method: as §1

ACAGCC
binding signal (ETV2): 1.05 fold enrichment (6-mer frequency, TF over GST control)
binding signal (ELF3): 1.24 fold enrichment (6-mer frequency, TF over GST control)
binding signal (ETV1): 1.06 fold enrichment (6-mer frequency, TF over GST control)
binding signal (ERF): 1.18 fold enrichment (6-mer frequency, TF over GST control)
binding signal (ETV3L): 1.04 fold enrichment (6-mer frequency, TF over GST control)
binding signal (ETS2): 1.03 fold enrichment (6-mer frequency, TF over GST control)
binding signal (SPDEF): 1.02 fold enrichment (6-mer frequency, TF over GST control)
binding signal (ETV7): 1.15 fold enrichment (6-mer frequency, TF over GST control)
binding signal (ELF5): 1.03 fold enrichment (6-mer frequency, TF over GST control)
binding signal (ETV3): 1.04 fold enrichment (6-mer frequency, TF over GST control)
binding signal (ETV6): 1.03 fold enrichment (6-mer frequency, TF over GST control)
